The entries come from a sample that favours hits as a whole.
SARS PLpro yeast: blocks SARS-CoV papain-like protease in a yeast assay. Potency, µM (titrated, usually from 32.9 µM), for the others: top-dose activity, positive = growth rescue, hits mostly activators. 330,000 tested, 0.19% active. S. cerevisiae expressing SARS-CoV PLpro, growth rescue; calls by dose curve; note: potency is the fitted concentration of half-maximal effect; 0% is about no effect; nearly all actives have a fitted effect of over 55% in size
Cycloheximide cs: affects cycloheximide protein synthesis inhibition readout, counter-screen; cell reporter, cycloheximide protein synthesis inhibition counterscreen; max response, %; 300,000 tested, 12% active; in the data active = max response mostly above about 13%, no sharp cut-off; inactive = mostly below about 14%; note: read at 38.3 µM for the half of the compounds with a filed dose; 0% is about no effect
LmPK inhibitor: blocks Leishmania mexicana pyruvate kinase activity; AID 1721; 290,000 tested, 0.37% active; Q27686; Potency, µM (highest dose often 57.5 µM), without a hit: at the highest dose activity change, negative = inhibition, actives largely listed as inhibitors; purified LmPK, Kinase-Glo ATP luminescence, 1 h; note: potency is the fitted concentration of half-maximal effect; % is set by controls: 0 for no effect and ±100 for the full control effect
Target sequence (Q27686 whole entry, looked up): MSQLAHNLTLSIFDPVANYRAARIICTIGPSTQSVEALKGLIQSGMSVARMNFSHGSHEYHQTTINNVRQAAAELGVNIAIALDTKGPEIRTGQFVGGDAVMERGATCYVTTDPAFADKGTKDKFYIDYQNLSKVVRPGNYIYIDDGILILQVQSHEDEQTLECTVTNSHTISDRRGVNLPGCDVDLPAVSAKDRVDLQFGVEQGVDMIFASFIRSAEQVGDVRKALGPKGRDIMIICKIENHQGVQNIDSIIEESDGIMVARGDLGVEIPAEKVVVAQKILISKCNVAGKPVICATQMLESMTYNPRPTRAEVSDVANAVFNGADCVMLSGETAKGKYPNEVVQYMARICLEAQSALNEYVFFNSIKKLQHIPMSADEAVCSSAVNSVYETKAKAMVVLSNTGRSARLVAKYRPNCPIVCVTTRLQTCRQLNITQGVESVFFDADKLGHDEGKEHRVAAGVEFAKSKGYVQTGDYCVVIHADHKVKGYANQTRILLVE
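In 50 mM imidazole pH 7.2 with 7 mM MgCl2, LmPK (0.1 nM) turned over PEP (0.5 mM) and ADP (0.1 mM) for 1 h at room temperature. Luciferase read-out of ATP.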
NS1 function inh: blocks influenza NS1 protein function | Potency, µM (highest dose often 46.1 µM), for inactives: at the top dose activity, positive = more growth | 270,000 tested, 0.4% active; calls by dose curve; note: potency is the fitted concentration of half-maximal effect; actives are rising curves; nearly all actives have a fitted effect of over 50% in size
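Read-out: OD600 growth recovery of NS1-expressing budding yeast. Cells grown overnight at 30C in -URA glucose medium, washed, resuspended and diluted 1:100 in 2% galactose assay medium, pH 6.0. Same strain lacking NS1 served as positive control.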
Shiga toxin inh: blocks Shiga toxin action in Vero cells | Vero cells, Shiga toxin protein synthesis inhibition reporter | 290,000 tested, 9.2% active | inhibition, % at 38.7 µM; in the data active = inhibition mostly above about 28%, no sharp cut-off; inactive = mostly below about 43%; note: 0% is about no effect
TbPYK inhibitor: blocks Trypanosoma brucei pyruvate kinase. Q57TT1. TbPYK enzyme, Kinase-Glo Plus ATP luminescence, 45 min. Potency, µM (titrated, usually from 76.8 µM), for the others: at the top dose activity, negative = inhibition, actives largely listed as inhibitors. 410,000 tested, 0.12% active. AID 624173; note: potency is the fitted concentration of half-maximal effect; % is set by controls: 0 for no effect and ±100 for the full control effect; nearly all actives have a fitted effect of over 50% in size
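Luminescence from Kinase-Glo Plus, added after a 45-minute room-temperature reaction, served as the end-point read-out. The enzyme and substrate were preincubated with compound before ADP (130 uM final) initiated turnover. Concentration-effect curves came from normalized qHTS data.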
* = called active by the depositor; ? = inconclusive; . = not tested or not shown; ! = a repeat was not active; [ ] = dose if it differs, or a comment. Unless noted, calls come from the whole dose curve; as a rule, active = well fitted curve in the direction sought with a large enough effect; inconclusive = small, poorly fitted or top-dose-only effect, or another doubt; inactive = no such curve, though single readings can be large; an effect the other way counts as inactive or inconclusive.

SMILES | SARS PLpro yeast | Cycloheximide cs | LmPK inhibitor | NS1 function inh | Shiga toxin inh | TbPYK inhibitor
O=C(CSc1nnc(NC(=O)c2ccccc2[N+](=O)[O-])s1)NCC1CCCO1 (centres undefined) | 6% | 4 | 0% | 11% | 40 | -6%
O=C(/C=C/c1ccco1)Nc1ccccc1N1CCCC1 | -2% | 12* | 1% | . | 40 | -1%
CCOC(=O)C1CCCN(C(=O)c2cc(-c3ccccc3)on2)C1 (centres undefined) | -5% | 42* | -11% | -11% | 79* | 1%
CCOc1ccccc1C(=O)NCCNC(=O)c1ccccc1OCC | . | . | . | . | . | -2%
CNc1nn(-c2cccc(Cl)c2)nc1N | -28% | 47* | -8% | ? | 90* | 0%
Cn1c(-c2ccc(F)cc2)cnc1NCc1ccccc1 | 0% | 20* | 0% | -3% | 55 | -1%
COC(=O)c1ccccc1NC(=O)c1ccc(F)cc1 | -2% | 3 | 2% | 0% | 14 | 2%
OCCn1c(SCCOc2ccccc2)nc2ccccc21 | -1% | 2 | -7% | -53% | 14 | 0%
COc1ccc(NC(=O)c2cc(=O)c3ccccc3o2)cn1 | 2% | -1 | -1% | -9% | -2 | -8%
CCCc1cc(=O)[nH]c(SCc2csc(-c3ccccc3)n2)n1 | -28% | 14 | 1% | -9% | 4 | -1%
COc1ccc(/C=N/Nc2nnc(-c3ncc[nH]3)c3ccccc23)cc1 | 0% | 25* | -1% | 3% | 78* | -12%
O=C(NCCCCc1ccccc1)c1ccccc1Cl | -9% | 24* | -5% | . | 58* | 0%
O=C(Nc1cccc2ccccc12)N1N=CCC1c1ccccc1 (centres undefined) | -2% | 59* | 9% | -4% | 109* | -19%
CC(C)NC(=O)c1ccccc1-c1nc(-c2ccccc2Cl)no1 | 5% | -2 | 4% | -14% | -3 | -6%
O=C(O)c1ccccc1C(=O)c1ccc(Oc2ccccc2)cc1 | 0% | 16 | 5% | 7% | 20 | -1%
CNCc1ccccc1OCC(=O)Nc1ccccc1 | 10% | 35* | -6% | 6% | 74* | -27%
Cc1ccc(NC(=O)C2CCCN2S(=O)(=O)c2ccc3c(c2)C(C)(C)C(=O)N3C)cc1 (centres undefined) | . | . | . | . | . | -2%
COC1OC(COC(=O)c2ccccc2)C(OC(=O)c2ccccc2)C1OC(=O)c1ccccc1 (centres undefined) | 2% | 2 | 1% | -10% | -4 | -2%
O=C(Nc1cccc2ccccc12)c1ccc(F)cc1 | 2% | 44* | 2% | -22% | 52* | -3%
COc1cccc(NC(=S)/C(=C(\[O-])c2ccc(C)c([N+](=O)[O-])c2)[n+]2ccccc2)c1 | -2% | 39* | -1% | -1% | 51* | -12%
COc1ccc(-c2nc3sc(CCNC(=O)C(=O)Nc4cccc(NC(C)=O)c4)c(C)n3n2)cc1 | . | . | . | . | . | 2%
CC(NC(=O)Cc1cccs1)c1ccc2c(c1)OCO2 (centres undefined) | 3% | -2 | -16% | 2% | 12 | -2%
Cc1ccccc1/C=C1\OC(=O)c2ccccc21 | 4% | 20* | -7% | -50% | 40* | -2%
O=C(COc1ccc(Br)cc1Br)NC1CCCC1 | -7% | 43* | 8% | . | 109* | -8%
CC(C)C(=O)Nc1cccc(C(=O)Nc2nnc(C(C)C)s2)c1 | 9% | 42* | 2% | 9% | 92* | 4%
Cc1ccccc1C(=O)Nc1cccc(N)c1 | -4% | 18* | 1% | 13% | 31* | -7%
COc1ccc(-c2nnc(SCCc3ccccc3)n2N)cc1 | -3% | 16 | 0% | -19% | 24* | -1%
CCOC(=O)c1sc(NC(=O)CCN2CCN(C)CC2)c(C(=O)OCC)c1C | -1% | -3 | -6% | -6% | -8 | -5%
Cc1ccc(CNC(=O)Cn2ccn(-c3ccc(C)c(C)c3)c(=O)c2=O)cc1 | . | . | . | . | . | -3%
CC1SCC(NC(=O)c2ccc(Cl)cc2)CS1 (centres undefined) | 0% | 29* | -1% | 0% | 49* | -3%

Bioassay records (PubChem BioAssay)
